Assay results: PubChem BioAssay (NCATS)
Inconclusive results are not listed. Calls of active or inactive are those of the source. The call rests on the fitted dose curve; in most records, active means well fitted inhibition curve with a large enough effect; inconclusive means small, poorly fitted or top-dose-only effect; inactive means no such curve, though single readings can be large or run the other way.

Biological target: Tumor susceptibility gene 101 protein (Homo sapiens) (UniProt Q99816)
Sequence (Q99816 whole entry, looked up): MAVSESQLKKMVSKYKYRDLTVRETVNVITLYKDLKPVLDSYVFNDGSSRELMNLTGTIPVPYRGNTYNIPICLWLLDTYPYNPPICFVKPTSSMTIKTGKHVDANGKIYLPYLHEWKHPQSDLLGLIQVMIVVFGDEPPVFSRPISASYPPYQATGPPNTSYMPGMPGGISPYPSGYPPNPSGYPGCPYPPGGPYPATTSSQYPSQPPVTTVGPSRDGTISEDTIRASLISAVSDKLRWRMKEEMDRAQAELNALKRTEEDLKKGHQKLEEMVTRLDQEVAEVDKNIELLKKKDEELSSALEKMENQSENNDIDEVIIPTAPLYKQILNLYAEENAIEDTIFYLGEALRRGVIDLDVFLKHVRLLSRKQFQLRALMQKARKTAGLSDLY
Assay: qHTS Assay for Iinhibitors of HIV-1 Budding by Blocking the Interaction of PTAP/TSG101: Hit Validation (AID 651600); further: nearly all actives have a fitted effect of over 70% in size
Conditions: PTAP peptide/TSG101 UEV interaction, biochemical assay; series mostly up to 57.5 µM; activity change, negative = inhibition: at the top concentration
In short: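 Fluorescence polarization binding assay: Tsg101 binding domain (10 uM final) pre-dispensed with compounds, then FITC-labeled PTAP-motif peptide (50 nM final) added; 20 min at r.t. in HEPES pH 7.5 buffer with NaCl, Tween 20, EDTA, TCEP.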
On the % scale 0 is the no-effect control and ±100 the full control effect; potency means the concentration at half of the fitted maximal effect.

Activity change, negative = inhibition, inactive:
CCc1cccc(CC)c1NC(=O)CSc1nnc(C2CC2)n1C -0.886%, O=C(CC1CC2CCC1C2)NCc1cccs1 (stereo not drawn) 5.71%, Cc1cc2c(cc1C)NC(c1c(C)n(C)n(-c3ccccc3)c1=O)C1=C(CC(C)(C)CC1=O)N2 (stereo not drawn) 6.09%, Cn1c2ccc(F)cc2c2nc3ccccc3nc21 -28.8%, O=C1c2cccc3c([N+](=O)[O-])ccc(c23)C(=O)N1c1ccc(Cl)cn1 -26.4%, Fc1ccc(C2=CC(c3ccco3)n3ncnc3N2)cc1 (stereo not drawn) -1.05%

Potency, active:
COCCN(CCOC)Cc1c(O)ccc2c1O/C(=C\c1ccco1)C2=O 13 µM, COc1cccc2c1C(=O)c1c(O)c3c(c(O)c1C2=O)CC(O)(C(C)=O)CC3OC1CC(O)C(O)C(C)O1 (stereo not drawn) 13 µM
